Among all 310,000 compounds or so, about 14,000 (4.5%) showed an effect of 50% or more. The effect is printed as a negative number. Many of the other results were omitted from the sample, so strong results are more common in it than they were.

The values below come from article PMC4336329 (PLoS ONE, 2015).
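Also: peak tail current of the secondary pulse compared with the same well before compound.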

Sequence of human ether-à-go-go-related gene (hERG) potassium channel (Q12809 whole entry, looked up): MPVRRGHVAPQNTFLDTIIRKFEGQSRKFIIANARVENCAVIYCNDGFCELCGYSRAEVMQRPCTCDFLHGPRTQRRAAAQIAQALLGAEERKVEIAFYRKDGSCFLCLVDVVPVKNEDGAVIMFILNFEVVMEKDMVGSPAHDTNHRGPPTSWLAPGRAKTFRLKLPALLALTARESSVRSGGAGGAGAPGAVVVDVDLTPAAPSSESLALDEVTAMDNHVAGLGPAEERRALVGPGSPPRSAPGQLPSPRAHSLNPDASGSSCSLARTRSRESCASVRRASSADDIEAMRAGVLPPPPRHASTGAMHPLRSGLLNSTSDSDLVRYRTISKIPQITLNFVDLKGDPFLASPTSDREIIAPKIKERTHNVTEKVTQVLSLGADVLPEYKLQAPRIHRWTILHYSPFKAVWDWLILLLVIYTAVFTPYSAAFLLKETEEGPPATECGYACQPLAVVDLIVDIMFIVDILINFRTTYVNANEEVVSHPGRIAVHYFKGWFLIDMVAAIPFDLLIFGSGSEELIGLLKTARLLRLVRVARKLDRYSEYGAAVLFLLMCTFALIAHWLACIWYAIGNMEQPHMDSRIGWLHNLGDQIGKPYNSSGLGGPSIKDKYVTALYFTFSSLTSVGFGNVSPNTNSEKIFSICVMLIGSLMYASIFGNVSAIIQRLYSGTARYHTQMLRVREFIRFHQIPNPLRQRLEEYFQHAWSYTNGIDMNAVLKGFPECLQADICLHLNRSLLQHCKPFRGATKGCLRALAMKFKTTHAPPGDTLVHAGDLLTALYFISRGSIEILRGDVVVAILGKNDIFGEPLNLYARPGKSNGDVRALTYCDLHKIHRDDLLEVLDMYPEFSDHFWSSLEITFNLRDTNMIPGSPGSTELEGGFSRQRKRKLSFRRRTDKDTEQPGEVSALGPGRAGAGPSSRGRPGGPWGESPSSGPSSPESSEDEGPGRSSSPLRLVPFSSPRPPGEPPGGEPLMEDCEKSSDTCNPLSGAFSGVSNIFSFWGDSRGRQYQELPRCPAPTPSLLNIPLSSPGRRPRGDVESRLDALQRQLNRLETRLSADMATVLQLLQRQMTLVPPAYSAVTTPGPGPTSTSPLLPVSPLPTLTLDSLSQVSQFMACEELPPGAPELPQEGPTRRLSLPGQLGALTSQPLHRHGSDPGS

The assay concerns the target human ether-à-go-go-related gene (hERG) potassium channel (human, UniProt Q12809). As to the kind of experiment: primary screen, population patch clamp on CHO cells stably expressing hERG; higher = less effect of the substance.
`CCOC(=O)c1c(C)[nH]c(C)c1S(=O)(=O)N1CCOCC1`: the “hERG current change (%, negative = inhibition) at 10uM” value is recorded as 13.8%. The result for `Nc1ccc2oc3ccc(N)cc3c(=O)c2c1` reads 13.8%. Under `CN1CCN(C(=S)C(=O)NCc2ccccc2)CC1` stands -2.07%; under `CC(CS(=O)(=O)c1ccc2c(c1)NC(=O)CS2)C(=O)NCc1ccccc1Cl` (stereo not shown), -0.823%; under `Cc1cc(F)ccc1NC(=O)CCCN(C)S(=O)(=O)c1ccc(F)cc1`, -5.3%.

As for `CCOC(=O)CC(=O)CSc1nc2c(sc(=S)n2-c2ccc(C)c(C)c2)c(=O)[nH]1`, the “hERG current change (%, negative = inhibition) at 10uM” value is given as -10.7%. With `COc1cc(CN2CCCC(C(=O)c3ccc(SC)cc3)C2)cc(Cl)c1O` (stereo not shown), the “hERG current change (%, negative = inhibition) at 10uM” value was -72.8%. As to `Cc1cccc(NS(=O)(=O)c2csc(C(N)=O)c2)c1`, the “hERG current change (%, negative = inhibition) at 10uM” value was determined as 8.92%. As for `Cc1ccc(S(=O)(=O)N2CCN(c3ccccn3)CC2)cc1`, the “hERG current change (%, negative = inhibition) at 10uM” value is recorded as 4.96%.

Turning to `CN1CCN(c2ccc(NC(=O)c3ccc4c(c3)OCO4)cc2)CC1`, the “hERG current change (%, negative = inhibition) at 10uM” value is recorded as -38.3%. Take `COc1ccc(/C=C/C(=O)OC(C)CN2CCCCC2)cc1.Cl` (stereo not shown): the “hERG current change (%, negative = inhibition) at 10uM” value is given as -26.2%. As for `CCN(CC(=O)NCc1ccc(F)cc1)C(=O)C(C)Oc1cccc(Cl)c1` (stereo not shown), the “hERG current change (%, negative = inhibition) at 10uM” value is reported as -54.4%. Under `CC1CCCCC1NC(=O)CCS(=O)(=O)c1cc2c(cc1Cl)NC(=O)CO2` (stereo not shown) stands -30.5%; under `CCOC(=O)N1CCN(C(=O)/C(=C/c2ccc(OC)cc2)NC(=O)c2ccccc2)CC1`, -68.4%. The result for `O=C(CCNS(=O)(=O)c1ccccc1)Nc1ccccc1` reads 17.8%; that for `CC[C@@H]1CC=C[C@H]2[C@H]1C(=O)N(Cc1ccccc1)[C@H]2c1ccc(OC)c(Cl)c1`, 10.6%. The result for `O=C(CSc1nc(-c2ccc(F)cc2)cc(C(F)(F)F)n1)NCc1ccco1` reads 10.2%. For the compound `COc1ccc(/C=N\NC(=O)COc2ccccc2Cl)cc1Cn1nc(C)cc1C`, the “hERG current change (%, negative = inhibition) at 10uM” value came to 8.15%. For the compound `COc1ccc(NC(=O)COC(=O)CC2CCCC2)cc1Cl`, the “hERG current change (%, negative = inhibition) at 10uM” value is -1.21%. As to `Cc1ccc(S(=O)(=O)c2cc3c(=O)n4ccccc4nc3n(C3CCCC3)c2=N)cc1`, the “hERG current change (%, negative = inhibition) at 10uM” value is 6.01%.

With `Cc1ccc2c(c1)c1c(n2C)C(C(N)=O)CCC1` (stereo not shown), the “hERG current change (%, negative = inhibition) at 10uM” value is -19.5%.

`CCn1nc(C)cc1C(=O)N1CCCC(N(C)CCc2ccc(OC)c(OC)c2)C1` (stereo not shown): the “hERG current change (%, negative = inhibition) at 10uM” value is given as -16.2%.

In the case of `COc1ccc(C(C(=O)NC2CCCC2)N(Cc2cccnc2)C(=O)Cc2cccs2)cc1OC` (stereo not shown), the “hERG current change (%, negative = inhibition) at 10uM” value came to -1.66%.

Turning to `CN(CCn1ccnc1)Cc1cn(-c2ccccc2)nc1-c1ccc2c(c1)OCO2`, the “hERG current change (%, negative = inhibition) at 10uM” value is -62.9%. The result for `O=C(NCc1ccncc1)C1CCC(=O)N(CCc2ccc(Cl)cc2)C1` (stereo not shown) reads -65.5%; that for `Cc1ccc(Cl)cc1Nc1nc(-c2sc(NC(=O)c3ccco3)nc2C)cs1`, 3.48%. Under `CCOC(=O)N1CCC(N2Cc3cccc(C(=O)NCc4ccc(OC)cc4)c3C2=O)CC1` stands -40%. The result for `CC(=O)Nc1ccc(NC(=O)C2CCN(C(=O)c3ccc([N+](=O)[O-])cc3)CC2)cc1` reads -0.926%; that for `Cc1ccc(NC(=O)CCN2CC(C)OC(C)C2)cc1C.Cl` (stereo not shown), 19.1%; that for `COc1cccc(CNC(=O)Cc2ccc(Br)cc2)c1`, 5.59%.

For `O=c1cc(CN2CCN(Cc3ccc(F)cc3)C(CCO)C2)[nH]c2ccccc12` (stereo not shown), the “hERG current change (%, negative = inhibition) at 10uM” value was -61.2%.

For `CC1CCN(C(=S)Nc2ccc(SC(F)F)cc2)CC1`, the “hERG current change (%, negative = inhibition) at 10uM” value was -33%. The result for `CC(C(=O)c1ccc(-c2ccccc2)cc1)[n+]1ccccc1.[Br-]` (stereo not shown) reads 2.72%; that for `Fc1ccccc1Cc1noc(CN2CCN(C/C=C/c3ccccc3)CC2)n1`, -74%; that for `C=CCOC(=O)C1=C(C)NC(SCC(=O)Nc2ccccc2)=C(C#N)C1c1ccco1` (stereo not shown), -15.1%. The result for `Cc1onc(-c2ccccc2Cl)c1C(=O)OCc1nnc(-c2ccccc2)o1` reads -16.7%; that for `CSc1ccc(CN(C)C(=O)c2cc(=O)c3ccccc3o2)cc1`, -71.4%. In the case of `COC(=O)c1ccc(Cn2nc(C)c(Cl)c2C)o1`, the “hERG current change (%, negative = inhibition) at 10uM” value was found to be 8.75%.

With `O=C(Nc1ccc2ccccc2c1)NC1CCS(=O)(=O)C1` (stereo not shown), the “hERG current change (%, negative = inhibition) at 10uM” value is 6.88%. In the case of `CCOc1ccccc1NC(=O)C(NCC1CCCCC1)c1ccccc1` (stereo not shown), the “hERG current change (%, negative = inhibition) at 10uM” value came out at 16.9%. In the case of `CCN1C(=O)CC(N2CCN(c3ccc(Cl)cc3)CC2)C1=O` (stereo not shown), the “hERG current change (%, negative = inhibition) at 10uM” value was -14%.

Turning to `Cc1sc2ncnc(N(C)Cc3ccco3)c2c1C`, the “hERG current change (%, negative = inhibition) at 10uM” value is reported as -4.64%.

As to `CSc1cccc(CN2CCN(Cc3ccccc3)C(CCO)C2)c1` (stereo not shown), the “hERG current change (%, negative = inhibition) at 10uM” value is -57.7%. On to `N#CCCN(C(=O)COC(=O)c1ccc2c(c1)NC(=O)CS2)c1ccc2c(c1)OCCO2`, for which the “hERG current change (%, negative = inhibition) at 10uM” value is given as -22.8%. For the compound `COc1cccc(CNS(=O)(=O)c2cc3c(cc2C)NC(=O)CO3)c1`, the “hERG current change (%, negative = inhibition) at 10uM” value is on record as -25.4%. On to `S=C(c1ccccc1)N(c1ccccc1)c1ccccc1`, for which the “hERG current change (%, negative = inhibition) at 10uM” value is 7.21%. Turning to `COc1cccc(C(=O)N/N=C/c2ccc(OC)c(COc3ccccc3C(N)=O)c2)c1`, the “hERG current change (%, negative = inhibition) at 10uM” value is -2.25%. In the case of `COc1ccc(CN2CCN(C(=O)c3cccc(OC)c3OC)CC2)cc1OC.O=C(O)C(=O)O`, the “hERG current change (%, negative = inhibition) at 10uM” value is given as 5.63%. For `Cc1ccc(-n2c(C)cc(/C=C3/C(=O)NC(=O)N(C)C3=O)c2C)cc1`, the “hERG current change (%, negative = inhibition) at 10uM” value is 15.2%.

Take `CC(=O)c1ccc(NC(=O)C2CCCC2)cc1`: the “hERG current change (%, negative = inhibition) at 10uM” value turned out to be 10.7%. Under `Cc1ccc(C)c(NC(=O)COc2cccc3c2CCN(Cc2ccccc2)C3=O)c1` stands -10.1%; under `CCn1nc(C)c(CNC(=O)Nc2ccccc2C(=O)OC)c1C`, 13.5%.

On to `COc1ccc(NC(=O)COC(=O)c2cc([N+](=O)[O-])ccc2N2CCOCC2)cc1`, for which the “hERG current change (%, negative = inhibition) at 10uM” value is -29.3%. Under `Cc1ccc(S(=O)(=O)N2CCCCC2)cc1NC(=O)Cn1c(=O)cnc2ccccc21` stands 9.61%; under `Fc1ccc(CNCCc2ccc3c(c2)OCO3)cc1`, -3.52%. Consider `CC(C)Cn1c(N)c(C(=O)COC(=O)c2c(O)c(Cl)cc(Cl)c2Cl)c(=O)n(C)c1=O`, for which the “hERG current change (%, negative = inhibition) at 10uM” value is given as -79.8%. Under `COc1cccc(CNC(=O)CCC2CCCN(C(=O)c3ccccc3N(C)C)C2)c1` (stereo not shown) stands 0.174%; under `O=C(COc1ccc(Cl)cc1Cl)N/N=C1\CCCc2ccccc21`, 2.52%. In the case of `CCN(CC(=O)NCc1ccc(F)cc1)C(=O)c1ccc(COc2ccccc2)cc1`, the “hERG current change (%, negative = inhibition) at 10uM” value turned out to be -47.9%. The result for `c1coc(CNc2ncnc3c2oc2ccccc23)c1` reads -22.1%; that for `C=CCn1cccc(C(=O)Nc2ccc(SC)cc2)c1=O`, -15%; that for `COc1ccc(/C=N\NC(=O)c2ccccc2)cc1COc1ccccc1`, 20.6%.

In the case of `Cc1cccc(C)c1NC(=O)COC(=O)c1cccnc1`, the “hERG current change (%, negative = inhibition) at 10uM” value is given as 4.43%. As for `O=C(Nc1ncccn1)C1=C(O)c2ccccc2S(=O)(=O)N1Cc1ccccc1`, the “hERG current change (%, negative = inhibition) at 10uM” value is 22.8%. The result for `COC(=O)c1ccc(C2c3c(oc4ccc(F)cc4c3=O)C(=O)N2CCO)cc1` (stereo not shown) reads 3.74%. Take `Cc1oc(-c2cccs2)nc1CN1CCC(CO)(CCOc2ccccc2)CC1`: the “hERG current change (%, negative = inhibition) at 10uM” value is given as -67%.

For the compound `C=CCn1c(=N)c(S(=O)(=O)c2ccc(C)c(C)c2)cc2c(=O)n3ccccc3nc21`, the “hERG current change (%, negative = inhibition) at 10uM” value is on record as 14.3%.

For the compound `N#Cc1ccc(C(=O)OCCCc2cc3ccccc3c(=O)o2)cc1`, the “hERG current change (%, negative = inhibition) at 10uM” value was -69.4%. With `COCCn1c(=S)[nH]c2ccccc21`, the “hERG current change (%, negative = inhibition) at 10uM” value is given as 28.7%.

As to `CCN(CC)C(=N)/C(C#N)=N/Nc1ccc(C)cc1`, the “hERG current change (%, negative = inhibition) at 10uM” value is reported as -56.6%. The result for `Cc1ccc2c(c1)C(c1ccccc1)N(C(=O)CC(C)C)CC(=O)N2` (stereo not shown) reads -28.5%; that for `CCOCCCn1c(SCc2nc3ccccc3s2)nc2ccccc2c1=O`, -2.07%; that for `Cc1ccc(S(=O)(=O)N2CCCCC2)cc1NC(=O)c1cc(=O)[nH]c2ccccc12`, -6.61%.

With `C/C(=N\NC(=O)c1ccccc1O)c1ccc(NC(=O)c2ccccc2)cc1`, the “hERG current change (%, negative = inhibition) at 10uM” value was 15.3%. Under `C/C(=N\NC(=O)c1cccc(S(=O)(=O)N2CCCC2)c1)c1ccco1` stands 14.1%.

Regarding `CCN(CC)CCCN=C(C)c1c(O)n(C2CCCCC2)c(=O)[nH]c1=O`, the “hERG current change (%, negative = inhibition) at 10uM” value is -48.7%.

Regarding `CCc1c(C)[nH]c2nc3ccccc3n2c1=O`, the “hERG current change (%, negative = inhibition) at 10uM” value is reported as 4.86%. `Cc1ccc(S(=O)(=O)Nc2c(C(=O)O)[nH]c3ccccc23)c(C)c1`: the “hERG current change (%, negative = inhibition) at 10uM” value was determined as 8.39%. For the compound `C#Cc1cccc(C(=O)NC2CCCN(C3Cc4ccccc4C3)C2)c1` (stereo not shown), the “hERG current change (%, negative = inhibition) at 10uM” value was -64.4%.

Regarding `Cc1cccc(C)c1OCC(O)CN1CCC(CN2C(=O)c3cccc4cccc(c34)C2=O)CC1.Cl` (stereo not shown), the “hERG current change (%, negative = inhibition) at 10uM” value is recorded as -76.2%.

Turning to `N#CCC(=O)N/N=C/c1ccccc1Cl`, the “hERG current change (%, negative = inhibition) at 10uM” value is recorded as 6.55%. With `CC(OC(=O)C1CC1)C(=O)Nc1ncc(Cl)cc1Cl` (stereo not shown), the “hERG current change (%, negative = inhibition) at 10uM” value is given as 18.1%.

Turning to `COc1ccc(CCNC(=O)C2CC3Cn4c(nc5ccccc54)C3N2C)cc1` (stereo not shown), the “hERG current change (%, negative = inhibition) at 10uM” value is given as -8.64%. Take `COCCn1c(C)cc2c(c1=O)C(c1ccco1)C(C#N)=C(N)O2` (stereo not shown): the “hERG current change (%, negative = inhibition) at 10uM” value is on record as 12.7%. On to `Cc1c(C(=O)NCc2ccccc2)oc2ccc(S(=O)(=O)N3CCCC3)cc12`, for which the “hERG current change (%, negative = inhibition) at 10uM” value is given as 2.65%.
